The values that follow come from PubChem BioAssay.

The structures appear in SMILES notation. The source made the active and inactive calls. The rule behind the calls is not given here.

For the assay, the target named is Pantothenate synthetase (Mycobacterium tuberculosis (strain ATCC 25618 / H37Rv)) (UniProt P9WIL5). In words: Recombinant Mtb pantothenate synthetase (PanC) inhibitors, coupled enzyme, confirmatory (AID 375).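 Note: 0% = full reaction with vehicle and 100% = no enzyme background.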 Conditions: coupled enzyme assay; at 10 µM, active compounds read high.
Chain of Pantothenate synthetase (Mycobacterium tuberculosis (strain ATCC 25618 / H37Rv)) (P9WIL5 whole entry, looked up): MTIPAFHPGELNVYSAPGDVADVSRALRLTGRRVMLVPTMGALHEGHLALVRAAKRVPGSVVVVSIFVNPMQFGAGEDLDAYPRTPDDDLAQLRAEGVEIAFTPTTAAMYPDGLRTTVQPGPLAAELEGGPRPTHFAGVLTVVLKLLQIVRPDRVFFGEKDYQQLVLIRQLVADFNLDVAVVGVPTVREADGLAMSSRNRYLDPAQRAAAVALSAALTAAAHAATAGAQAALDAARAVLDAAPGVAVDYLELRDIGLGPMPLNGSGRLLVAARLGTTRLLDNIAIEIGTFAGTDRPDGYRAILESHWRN
In general, inhibition refers to the share of the control response that was lost under treatment. With `CCn1c(SCc2cc(=O)[nH]c3ccccc23)nc2c1c(=O)n(C)c(=O)n2C`, the inhibition is 5% (inactive).
To `CCOC(=O)c1sc(NC(=O)COC(=O)Cn2cnc3ccccc32)c(C(=O)OCC)c1C` belongs 3% (inactive); to `O=c1nc(N2CCCC2)nc(Nc2ccccc2)[nH]1`, 0% (inactive).
To `Cc1cc(C)c2c(n1)nn1c(NCCCN3CCOCC3)cc(C)nc21` belongs 9% (inactive); to `O=C(NCC12CC3CC(C1)CC(CNC(=O)N1CCCC1)(C3)C2)N1CCCC1`, 0% (inactive).
The figure for `CC1Cc2ccccc2N1C(=O)CSc1nc2ccccc2n1CC(=O)N1CCOCC1` (centres undefined) is 0% (inactive); for `CCCCn1cnc2c(cnn2-c2ccc(Cl)cc2)c1=O` it is 6% (inactive).
`Cc1ccc2nc(NC(=O)CN(C)S(=O)(=O)c3cccc4nsnc34)sc2c1`: the inhibition was 0% (inactive).
Take `CCOc1ccc(CN2CCN(c3cc(C)nc4c5c(C)cc(C)nc5nn34)CC2)cc1`: the inhibition was 0% (inactive).
To `COc1ccc(-n2c(SCC#N)nc3ccccc3c2=O)cc1` belongs 1% (inactive); to `CN(C)C(=O)c1ccc(COc2ccccc2Br)o1`, 0% (inactive).
To `CCOC(=O)CSc1nc2cc(C(=O)NCc3ccco3)ccc2c(=O)n1C1CCCCC1` belongs 0% (inactive).
To `Cn1c(=O)c2c(nc(N3CCCCC3)n2CCSc2nc3ccccc3o2)n(C)c1=O` belongs 8% (inactive).
With `N#CC(C(=O)c1ccco1)c1ccccn1` (centres undefined), the inhibition was 3% (inactive).
Regarding `COC(=O)C1=C(C)Nc2ncnn2C1c1ccco1` (centres undefined), the inhibition was 0% (inactive).
To `CCn1c(C(=O)N2CCC(C(=O)N3CCN(c4ccccn4)CC3)CC2)cc2sccc21` belongs 7% (inactive); to `O=C(CSc1nnc(Cc2ccccc2)n1C1CCCCC1)N1CCOCC1`, 3% (inactive); to `O=c1c2[nH]c3ccc(Cl)cc3c2ncn1Cc1ccccn1`, 0% (inactive).
To `CC(=O)NCc1cccc(CNC(C)=O)n1` belongs 11% (inactive); to `Cc1cc(C)n(CCCNC(=O)c2ccc3c(c2)NC(=O)CS3)n1`, 0% (inactive); to `COc1ccc(C(=O)N(CCN2CCOCC2)CC(=O)NC2CCCC2)cc1OC`, 1% (inactive).
The figure for `Cc1cc(OC(=O)N2CCOCC2)cc(C)c1Cl` is 0% (inactive).
With `CCN1CCN(Cc2ccccc2NC(=O)Nc2ccc(C)cc2)CC1`, the inhibition is 3% (inactive).
To `Cc1ccc(Nc2nc(N)nc(CN3CCN(Cc4ccc5c(c4)OCO5)CC3)n2)cc1` belongs 0% (inactive).
